{"source": "PubChem BioAssay AID1220", "about": "(Sanford-Burnham Center for Chemical Genomics, 2008)", "note": "Screen size: about 190,000 compounds; about 1,300 (0.68%) were called active. The sample as a whole holds a higher share of actives than the screen did. A number with no mark means an inactive call. Cut-off read from the data, not from the text of the source: active = inhibition above about 50%; inactive = the rest."}
{"target": "Mannose-6-phosphate isomerase (Homo sapiens) (UniProt P34949)", "sequence (P34949 whole entry, looked up)": "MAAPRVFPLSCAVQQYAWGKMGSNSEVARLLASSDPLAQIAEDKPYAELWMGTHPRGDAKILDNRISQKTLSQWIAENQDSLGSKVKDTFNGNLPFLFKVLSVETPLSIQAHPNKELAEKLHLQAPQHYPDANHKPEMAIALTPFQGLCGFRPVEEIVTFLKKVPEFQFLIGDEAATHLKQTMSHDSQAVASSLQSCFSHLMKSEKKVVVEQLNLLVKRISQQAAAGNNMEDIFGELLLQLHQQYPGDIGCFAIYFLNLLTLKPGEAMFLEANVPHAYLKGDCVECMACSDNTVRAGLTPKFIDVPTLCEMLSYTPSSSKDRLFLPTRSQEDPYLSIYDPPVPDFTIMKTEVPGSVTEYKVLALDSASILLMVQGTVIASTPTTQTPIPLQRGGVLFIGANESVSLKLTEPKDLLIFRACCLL", "test": "MPI inhibition at elevated mannose 6-phosphate – biochemical, fluorescence intensity, high mannose 6-phosphate, primary screen (AID 1220)", "conditions": "recombinant PMI enzyme, coupled fluorescence intensity; at 20 µM; active compounds read high"}
{"molecule": "COc1cccc(=O)c2c(C)n(C)c(C)c12", "inhibition": "-5%"}
{"molecule": "O=C(O)c1ccc(COc2ccc3ccccc3c2/C=C2/NC(=O)N(c3ccccc3)C2=O)cc1", "inhibition": "22.6%"}
{"molecule": "Cc1ccc(S(=O)(=O)Oc2ccc(C)cc2/C=N/N=C2\\NC(=O)C(C)S2)cc1", "note": "(stereo not drawn)", "inhibition": "8.8%"}
{"molecule": "c1ccc(NC2=Nc3cccc4cccc2c34)cc1", "inhibition": "9.8%"}
{"molecule": "CCOc1ccc(C(=O)CCNC(Cc2cnc[nH]2)C(=O)O)cc1", "note": "(stereo not drawn)", "inhibition": "3.4%"}
{"molecule": "Oc1c(C(c2ccc(Cl)cc2)N2CCCC2)cc(Cl)c2cccnc12", "note": "(stereo not drawn)", "inhibition": "44.8%"}
{"molecule": "FCCCOc1ccc(-c2nccc(-c3ccc(Br)cc3)n2)cc1", "inhibition": "8.4%"}
{"molecule": "Oc1ccc2ccccc2c1CN1CCN(c2ccccc2F)CC1", "inhibition": "29.8%"}
{"molecule": "COc1ccccc1NC(=O)Cn1cnc2sc(C(=O)NCc3ccco3)c(C)c2c1=O", "inhibition": "-4.1%"}
{"molecule": "O=C(CCC1CCCC1)Nc1nnc(-c2ccc3c(c2)OCO3)s1", "inhibition": "1.1%"}
{"molecule": "Cc1cccc2cn[nH]c12", "inhibition": "-8.9%"}
{"molecule": "Cc1ccc(C(=O)OCC(=O)Nc2ccccc2C(F)(F)F)cc1S(=O)(=O)N1CCOCC1", "inhibition": "3.2%"}
{"molecule": "CN(C)C(=O)C[n+]1cccc(/C=N/O)c1", "inhibition": "-5.5%"}
{"molecule": "CC(C)Oc1ccc(C(CC(=O)O)n2cnnn2)cc1", "note": "(stereo not drawn)", "inhibition": "2%"}
{"molecule": "CCOc1cc(NC(=S)NCC2CCCO2)c(OCC)cc1NC(=O)CC", "note": "(stereo not drawn)", "inhibition": "6.9%"}
{"molecule": "O=C1/C(=C/c2ccco2)SC(=S)N1C1CCS(=O)(=O)C1", "note": "(stereo not drawn)", "inhibition": "54.7% (active)"}
{"molecule": "Nc1ccccc1Nc1cc(-c2ccccc2)[nH]n1", "inhibition": "28%"}
{"molecule": "Cc1cccc(C(c2c(C)nn(-c3ccccc3)c2N)c2c(C)nn(-c3ccccc3)c2N)c1", "inhibition": "16.3%"}
{"molecule": "COc1ccc2nc(C)cc(SCC(=O)NNC(=O)COc3cccc4ccccc34)c2c1", "inhibition": "-3%"}
{"molecule": "O=C(c1ccccc1)N1CCOC12CCN(c1ncc(C(F)(F)F)cc1Cl)CC2", "inhibition": "2.1%"}
{"molecule": "Clc1cccc(-c2nnc3sc(-c4ccc5c(c4)OCO5)nn23)c1", "inhibition": "6%"}
{"molecule": "Cc1nc2n(n1)C(O)c1cc([N+](=O)[O-])ccc1S2", "note": "(stereo not drawn)", "inhibition": "7.3%"}
{"molecule": "CNC[C@H](O)c1cccc(O)c1", "inhibition": "-2.7%"}
{"molecule": "COc1ccc(CC(=O)Nc2ccccc2C(=O)N2CCOCC2)cc1", "inhibition": "5.3%"}
{"molecule": "Cc1cc(NC(=O)COC(=O)c2ccco2)no1", "inhibition": "-0.8%"}
{"molecule": "O=C(NC1CCCC1)C(c1cc2c(cc1[N+](=O)[O-])OCO2)N1CCCC1", "note": "(stereo not drawn)", "inhibition": "23.9%"}
{"molecule": "COc1ccccc1CNC(=O)c1c(N)n(CCCN2CCOCC2)c2nc3ccccc3nc12", "inhibition": "52.5% (active)"}
{"molecule": "CC(=O)N(C)c1ccc(NC(=S)Nc2ccccc2)cc1", "inhibition": "2.5%"}
{"molecule": "O=C(c1ccccc1F)c1cc2c(cc1[N+](=O)[O-])OCCO2", "inhibition": "51.7% (active)"}
{"molecule": "CCOc1ccccc1NC(=O)Cn1nnc(-c2ccc(OCC)c(OCC)c2)n1", "inhibition": "-1.1%"}
{"molecule": "CCCCCn1c(=O)[nH]c2c(c1=O)CCC2", "inhibition": "4.7%"}
{"molecule": "COc1ccc(NC(=S)N2CCC(C(O)(c3ccccc3)c3ccccc3)CC2)cc1", "inhibition": "7%"}
{"molecule": "O=C1C=C(Nc2ccccc2)C(=O)c2ccccc21", "inhibition": "57.5% (active)"}
{"molecule": "O=C1OC(Nc2ncccn2)c2ccccc21", "note": "(stereo not drawn)", "inhibition": "5.1%"}
{"molecule": "Cc1ccc(C)c(N2CCN(C(=S)Nc3ccc4nc(N5CCN(C)CC5)cc(C)c4c3)CC2)c1", "inhibition": "24.4%"}
{"molecule": "CCS(=O)(=O)N1Cc2ccccc2CC1C(=O)Nc1ncc(C)s1", "note": "(stereo not drawn)", "inhibition": "-7.1%"}
{"molecule": "CC/C(CC(=O)C(F)(F)F)=N\\NC(=O)/C(C#N)=C/N(C)C", "inhibition": "-0.8%"}
{"molecule": "COc1cc(NC2=CC(=O)CC(C)(C)C2)cc(OC)c1OC", "inhibition": "9.2%"}
{"molecule": "CCC(C)NC(=O)C1CCCCN1S(=O)(=O)c1ccc(F)cc1", "note": "(stereo not drawn)", "inhibition": "-2.3%"}
{"molecule": "FC(F)(F)c1cnc(Oc2cccc3ccccc23)c(Cl)c1", "inhibition": "10.7%"}
{"molecule": "Cc1[nH]n(-c2ccccc2)c(=O)c1/C=N/O", "inhibition": "5.9%"}
{"molecule": "CC(=O)NC(Cc1ccccc1)c1ccc2c(c1)OCCCO2", "note": "(stereo not drawn)", "inhibition": "4.4%"}
{"molecule": "N#C/C(=C\\c1cn(Cc2ccccc2)c2ccccc12)C(=O)NCc1ccco1", "inhibition": "15.2%"}
{"molecule": "CC(=O)Nc1ccc(C2(O)COc3ccccc3O2)cc1", "note": "(stereo not drawn)", "inhibition": "-2%"}
{"molecule": "O=C(NCc1ccccc1)C1=C[C@@H](c2ccc(C(F)(F)F)cc2)C[C@@H](OCc2ccc(CO)cc2)O1", "inhibition": "50.2% (active)"}
{"molecule": "CCCCn1c(NS(=O)(=O)c2ccccc2)c(S(=O)(=O)c2ccc(C)cc2)c2nc3ccccc3nc21", "inhibition": "57.6% (active)"}
{"molecule": "COc1cc2c(C#N)c(N3CCN(c4ccccc4OC)CC3)nc(N)c2c(N)n1", "inhibition": "54% (active)"}
{"molecule": "CC1=C(C#N)c2nc(N)c(C#N)c(C)c2/C1=C\\c1ccc(C)cc1", "inhibition": "-35.8%"}
{"molecule": "Cc1[nH]c(=S)[nH]c(=O)c1CCCO", "inhibition": "5.3%"}
{"molecule": "CCOc1ccc(/C=C2\\SC(N3CCc4ccccc4C3)=NC2=O)cc1", "inhibition": "3.5%"}
{"molecule": "COc1cc(C(=O)Oc2c(CN3CCOCC3)cc(Cl)c3cccnc23)cc(OC)c1OC", "inhibition": "35.9%"}
{"molecule": "O=[N+]([O-])c1cccc(-c2ccc(C(=S)N3CCOCC3)o2)c1", "inhibition": "47%"}
{"molecule": "Cn1c(-c2ccccc2)cc(=O)c2ccccc21", "inhibition": "2%"}
{"molecule": "O=CN1CCN(C(C(=O)NC2CCCC2)c2cc3c(cc2[N+](=O)[O-])OCO3)CC1", "note": "(stereo not drawn)", "inhibition": "31.4%"}
{"molecule": "COc1ccc(NC(=O)COC(=O)[C@@H]2CCCN2S(=O)(=O)c2ccccc2F)c(OC)c1", "inhibition": "-1.3%"}
{"molecule": "C/C(CCc1ccco1)=N\\NC(=O)CNc1c(Br)cc(Br)cc1Br", "inhibition": "-2.7%"}
{"molecule": "O=C(CCCNC(=O)/C(=C\\c1ccc(F)cc1)NC(=O)c1ccccc1)OCc1ccccc1", "inhibition": "3.3%"}
{"molecule": "O=C(COC(=O)c1cc(S(=O)(=O)N2CCOCC2)cs1)c1ccccc1", "inhibition": "11.5%"}
{"molecule": "CC1CCN(c2cc(N(C)CCO)c([N+](=O)[O-])c3nonc23)CC1", "inhibition": "50.7% (active)"}
{"molecule": "Nc1cc(=O)[nH]c(SCc2nnc(-c3ccccc3)o2)n1", "inhibition": "-0.3%"}
{"molecule": "COc1cccc2c(=O)cc(C)n(CC(=O)Nc3ccccc3C)c12", "inhibition": "-2.8%"}
{"molecule": "Cc1cc(C)nc(NS(=O)(=O)c2ccc(Br)cc2)n1", "inhibition": "-3.5%"}
{"molecule": "CSc1nsc(/C=C/Nc2ccc(C)c(C)c2)c1C#N", "inhibition": "40.1%"}
{"molecule": "CCc1cccc(C)c1NC(=O)CO/N=C(\\C)c1cc2ccccc2o1", "inhibition": "60.5% (active)"}
{"molecule": "COc1cc2c(cc1/C=C/C(=O)O)OC(C)C2", "note": "(stereo not drawn)", "inhibition": "13.7%"}
{"molecule": "CCN(Cc1ccccc1)C(=O)Cn1cc2c(n1)CCCC2", "inhibition": "10.5%"}
{"molecule": "COC(=O)C1=C(C)N(CCc2ccc(OC)c(OC)c2)C(=O)/C1=C\\N(C)C", "inhibition": "-13.2%"}
{"molecule": "COc1ccc2c(c1)C1=NN(/C(C)=C/C(C)=O)C(c3ccc(F)cc3)C1CC2", "note": "(stereo not drawn)", "inhibition": "56.3% (active)"}
{"molecule": "CCOc1ccccc1NC(=O)COC(=O)C(CC)c1ccccc1", "note": "(stereo not drawn)", "inhibition": "64.5% (active)"}
{"molecule": "COc1cccc(C2NC(=O)c3ccccc3O2)c1OCc1ccccc1F", "note": "(stereo not drawn)", "inhibition": "19%"}
{"molecule": "Cn1ncc(N=Cc2ccccc2)c1C(=O)Nc1cccc(Cl)c1", "inhibition": "14.7%"}
{"molecule": "COc1c(C)cccc1C(=O)NC(=S)Nc1ccc2c(c1)Cc1ccccc1-2", "inhibition": "8.2%"}
{"molecule": "COc1ccc(C2=NN(C(=O)CSc3ncccn3)C(c3cccc(OC)c3OC)C2)cc1", "note": "(stereo not drawn)", "inhibition": "0.9%"}
{"molecule": "CCOc1cc(N2CCOCC2)c(OCC)cc1NC(=O)COC(=O)[C@@H]1CCCN1S(=O)(=O)c1ccccc1F", "inhibition": "53% (active)"}
{"molecule": "CC(C)Cn1c(N)c(C(=O)NCC2CCCO2)c2nc3ccccc3nc21", "note": "(stereo not drawn)", "inhibition": "59.5% (active)"}
{"molecule": "COc1ccc(S(=O)(=O)Nc2cc(Sc3ncn[nH]3)c(O)c3ccccc23)cc1", "inhibition": "72.4% (active)"}
{"molecule": "CC1CCC(C(C)C)C(OC(=O)COC(=O)c2cccn2C)C1", "note": "(stereo not drawn)", "inhibition": "16%"}
{"molecule": "CN1C(=O)NC(NC(=O)c2ccncc2)(C(F)(F)F)C1=O", "note": "(stereo not drawn)", "inhibition": "4.6%"}
{"molecule": "Cc1ccc(S(=O)(=O)n2cnc3ccccc32)c(C)c1", "inhibition": "81.3% (active)"}
{"molecule": "CO[C@H]1C=CO[C@@]2(C)Oc3c(C)c(O)c4c(O)c(c(C=NN5CCN(C)CC5)c(O)c4c3C2=O)NC(=O)C(C)=CC=C[C@H](C)[C@H](O)[C@@H](C)[C@@H](O)[C@@H](C)[C@H](OC(C)=O)[C@@H]1C", "inhibition": "42.7%"}
{"molecule": "Cc1cc(N=Cc2c(O)ccc3ccccc23)no1", "inhibition": "66.9% (active)"}
{"molecule": "O=C(O)c1ccc(NC2=C/C(=N/S(=O)(=O)c3ccccc3)c3ccccc3C2=O)cc1", "inhibition": "-34.1%"}
{"molecule": "CC(=O)NC(c1ccc(Cl)cc1)c1c(O)ccc2ccc(O)cc12", "note": "(stereo not drawn)", "inhibition": "69.9% (active)"}
{"molecule": "O=c1oc2c(O)c(O)cc3c(=O)oc4c(O)c(O)cc1c4c23", "inhibition": "61.2% (active)"}
{"molecule": "C=CCn1c(C)cc(C)c(C#N)c1=O", "inhibition": "-6.4%"}
{"molecule": "COCC(=O)N/N=C/c1c(C)[nH]n(-c2ccccc2)c1=O", "inhibition": "-4.5%"}
{"molecule": "COc1ccc(-c2nnn(CC(=O)N(CCCN3CCOCC3)C(C(=O)NC3CCCC3)c3ccco3)n2)cc1", "note": "(stereo not drawn)", "inhibition": "8.7%"}
{"molecule": "NC(=O)Cc1ccc(C(=O)c2ccccc2F)s1", "inhibition": "-7%"}
{"molecule": "COc1ccc(NC(=S)Nc2cccc(Cl)c2Cl)cc1OC", "inhibition": "40.9%"}
{"molecule": "CNS(=O)(=O)c1ccc(NC(=S)Nc2ccc3c(c2)OCO3)cc1", "inhibition": "55.7% (active)"}
{"molecule": "COc1ccc(N2CCN(CC(=O)NC(=O)NC(C)(C)C)CC2)cc1", "inhibition": "12.2%"}
{"molecule": "O=C(O)COc1ccc(/C=N/NC(=O)C2CCCN2S(=O)(=O)c2ccc(Cl)cc2)cc1", "note": "(stereo not drawn)", "inhibition": "-3.5%"}
{"molecule": "COCCNC(=O)C(C(=O)c1ccc(F)cc1)n1cc(C)ccc1=O", "note": "(stereo not drawn)", "inhibition": "19.5%"}
{"molecule": "Nc1ncc2c(n1)-c1ccccc1CC2", "inhibition": "32.5%"}
{"molecule": "C/C(=C\\C(=S)Nc1ccccc1)Nc1ccccc1", "inhibition": "-1.1%"}
{"molecule": "O=C1C2C3C=CC(CC3)C2C(=O)N1/N=C/c1ccccc1O", "note": "(stereo not drawn)", "inhibition": "-0.9%"}
{"molecule": "CC1(C)CC(CC(=O)O)(c2ccc(F)cc2)CCO1", "note": "(stereo not drawn)", "inhibition": "3%"}
{"molecule": "Cc1ccc2cccc(OCC(=O)Nc3ccc4c(c3)OCO4)c2n1", "inhibition": "15.2%"}
